# Values joined by “and” are separate entries in the source; they are usually repeats but may differ in a detail not shown here. Identical values can stand only once. The campaign covered roughly 350,000 compounds. About 1,300 (0.37%) were called active. Only a selection was taken, and actives are over-represented in it overall. Values without a mark were called inactive.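 The calls were made as follows: active = mean added fluorescence quench of at least 8% versus neutral control, with both replicates also reaching 8%; inconclusive = only one of the mean or replicate conditions met; inactive = mean below 8% and not both replicates reaching 8%.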
# Experiment: F508del CFTR correction, initial screen, CFBE line, single point (AID 720511);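 also: cells transiently co-express mutant CFTR-F508del with the halide-sensitive YFP; corrector assay measuring rescue of mutant channel to the surface after 24 h compound exposure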
# Conditions: CFBE cells, YFP halide quenching, at 7.58 µM, active compounds read high, % fluorescence drop versus neutral controls, stimulated with forskolin plus potentiator P3
row,SMILES,activity (quench increase)
1,O=S(=O)(NC1CC1)c1ccc(Cl)cc1,0.433%
2,O=C(Nc1ccc(OC(F)(F)F)cc1)c1ccc2c(c1)no[n+]2[O-],14.5% (active)
3,COc1cccc(NC(=O)COc2cc(C)cc3oc(=O)cc(C)c23)c1,2.8%
4,CC(=O)N(C)C[C@H]1Oc2ncc(C#Cc3ccccn3)cc2C(=O)N([C@H](C)CO)C[C@@H]1C,0.118%
5,C[C@H](CO)N1C[C@H](C)[C@H](CN(C)Cc2ccc(C(F)(F)F)cc2)Oc2ccc(NS(C)(=O)=O)cc2C1=O,3.24%
6,COc1ccc(NC(=O)C2(C)Cc3c(-c4cccc(NC(C)=O)c4)ccnc3O2)cc1OC (stereo unspecified),-0.498%
7,CC(=O)Nc1ccc2nc(NC(=O)CS(=O)(=O)c3ccc(F)cc3)sc2c1,0.717%
8,Cc1ccc(S(=O)(=O)Nc2cccc3c2O[C@@H](CN(C)S(=O)(=O)c2ccc(C)cc2)[C@H](C)CN([C@@H](C)CO)C3=O)cc1,-1.75%
9,CC(C)CC#Cc1cnc2c(c1)C(=O)N([C@@H](C)CO)C[C@H](C)[C@@H](CN(C)S(=O)(=O)c1cn(C)cn1)O2,3.77%
10,CCOc1c2ccc(C(=O)NCc3ccc(OC(F)(F)F)cc3)cc2nn1C,0.909%
11,COCC#Cc1ccc([C@@H]2[C@@H](CO)N3CCCCN(C(=O)NC4CCCC4)C[C@H]23)cc1,-0.841%
12,CN1C(=O)c2cc(NC(=O)Nc3ccccc3Cl)ccc2OC[C@H]2O[C@@H](CC(=O)O)CC[C@H]21,2.42%
13,O=C(NCC1COc2ccccc2O1)C1(c2ccccc2)CCCC1 (stereo unspecified),1.14%
14,CCCC#Cc1cnc2c(c1)C(=O)N([C@@H](C)CO)C[C@@H](C)[C@@H](CN(C)Cc1ccccc1F)O2,0.509%
15,CC(=O)Nc1cccc(-c2ccnc3c2CC(C)(C(=O)NCc2ccco2)O3)c1 (stereo unspecified),7.38%
16,CO[C@@H]1CC[C@@H]2CCOc3c(C#N)cccc3C(=O)N(C)C[C@H](C)C(=O)N(C)C[C@H]1O2,1.86%
17,C[C@@H]1CN([C@@H](C)CO)S(=O)(=O)c2ccc(C#Cc3ccc(F)cc3)cc2O[C@H]1CN(C)C(=O)c1ccccn1,9.03% (active)
18,CCOC(=O)c1c(NC(=O)C2CC=CCC2C(=O)O)sc(C)c1CC (stereo unspecified),0.585%

row,SMILES,activity (quench increase)
1,C[C@@H]1CN([C@H](C)CO)C(=O)Cc2cc(NC(=O)NC3CCCCC3)ccc2O[C@H]1CN(C)S(C)(=O)=O,0.525% and 3.05%
2,O=C(Cn1c(NCCO)nc2ccccc21)c1ccc(Cl)cc1Cl,1.26%
3,COc1ccccc1-c1cc(NC(C)=O)c2ncc(-c3ccc(F)cc3)n2c1,3.05%
4,COc1ccc2c3c([nH]c2c1)[C@H](CO)N(C(=O)C1CCOCC1)CC31CN(S(C)(=O)=O)C1,-0.365%
5,COc1cccc(S(=O)(=O)N[C@H]2C=C[C@@H](CC(=O)NCc3ccc(F)cc3)O[C@@H]2CO)c1,-1.9%
6,CCCNC(=O)[C@@H]1[C@@H](CO)[C@@H]2Cn3c(ccc(/C=C/c4ccccc4)c3=O)[C@H]1N2CCC,3.14%
7,COc1ccc(NC(=O)C2(C)Cc3c(-c4cccc(NC(C)=O)c4)ccnc3O2)cc1 (stereo unspecified),9.41% (active)
8,Cc1ccc(S(=O)(=O)N[C@@H]2CC[C@H](CCn3cc(-c4cccc(F)c4)nn3)O[C@@H]2CO)cc1,-2.65%
9,Cc1ccc(CN(C)CC(=O)Nc2cccc([N+](=O)[O-])c2)o1,10.1% (active)
10,O=C1c2cccc3c([N+](=O)[O-])ccc(c23)C(=O)N1CC1CCCO1 (stereo unspecified),0.491%
11,CC(C)NC(=O)Nc1ccc2c(c1)C(=O)N([C@H](C)CO)C[C@H](C)[C@H](CN(C)C(=O)CCC(F)(F)F)OCCCC[C@H](C)O2,0.243%
12,O=C(C1CCCC1)N1CC(=O)N2[C@H](C1)[C@@H](c1ccc(-c3ccccc3F)cc1)[C@@H]2CO,-2.35%
13,CCc1c(C)nc2c(-c3ccccc3)c(C)nn2c1Nc1ccc(NC(C)=O)cc1,0.439%
14,COc1ccc2[nH]c3c(C)c4cc[n+](C)cc4c(C)c3c2c1,12.8% (active)
15,CCN(CC)CCCNC(=O)c1cc2c(=O)[nH]c3ccc(C)cc3c2s1,4.04%
16,C[C@H]1CN([C@@H](C)CO)C(=O)Cc2cc(NS(=O)(=O)c3cn(C)cn3)ccc2O[C@H]1CN(C)C(=O)Nc1ccc(F)cc1,2.2%
17,Cc1ccc(S(=O)(=O)Nc2ccc3c(c2)C(=O)N([C@@H](C)CO)C[C@@H](C)[C@H](CN(C)Cc2ccc(C(=O)O)cc2)O3)cc1,5.34%
18,NS(=O)(=O)c1cc(Cl)c(Cl)c(S(N)(=O)=O)c1,9.04% (active)

# — PubChem BioAssay AID720511 (Broad Institute, 2013)
